Source: PubChem BioAssay (NCI)
The panel holds about 83,000 compounds, 20% with a hit somewhere; the sample as a whole holds those more often.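 Testing used 96-well plates and a 48-hour single-concentration exposure. Example: -40 means 40% of the starting cells died.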 Values without a mark were called inactive. Calls of active or inactive are those of the source. Rule for the calls: active = growth percent below 10; inactive = the rest.

Assays:
Experiment in all cases: NCI-60 one-dose screen, 48 h (100 = growth as untreated, 0 = no growth, -100 = all killed)
Conditions in all cases: 10 µM unless noted
[1] = tested on: SR leukemia
[2] = tested on: RPMI-8226 leukemia
[3] = tested on: OVCAR-8 ovarian
[4] = tested on: OVCAR-5 ovarian
[5] = tested on: OVCAR-4 ovarian
[6] = tested on: SK-OV-3 ovarian
[7] = tested on: IGROV1 ovarian
[8] = tested on: OVCAR-3 ovarian
[9] = tested on: HS 578T breast
[10] = tested on: NCI/ADR-RES ovarian
[11] = tested on: T-47D breast
[12] = tested on: BT-549 breast
[13] = tested on: MDA-MB-435 melanoma
[14] = tested on: SW-620 colon
[15] = tested on: MCF7 breast
[16] = tested on: HCT-116 colon
[17] = tested on: HCC-2998 colon
[18] = tested on: KM12 colon

Structure (SMILES)	growth [1]	growth [2]	growth [3]	growth [4]	growth [5]	growth [6]	growth [7]	growth [8]	growth [9]	growth [10]	growth [11]	growth [12]	growth [13]	growth [14]	growth [15]	growth [16]	growth [17]	growth [18]
CCN(CC)CCOc1ccc2c(-c3ccccc3)c(-c3ccc(OC)cc3)c(=O)oc2c1	21.9%	48.8%	72.6%	91.6%	73.7%	84%	110%	94.3%	63.4%	66.7%	51.4%	90.6%	41.3%	39.4%	61.3%	30%	90.9%	60.4%
C#CCOc1ccc2nc(CCl)c(Cl)c(Nc3cccc(C(F)(F)F)c3)c2c1	17.7%	62.7%	82.7%	104%	101%	114%	85.1%	78.2%	88.8%	97.1%	65.9%	60.6%	84.1%	66.4%	40.7%	64%	98.3%	93.6%
Fc1cccc(CNc2c3ccccc3nc3ccccc23)c1	19.1%	10.1%	36%	43.8%	30.5%	51.1%	25.6%	67%	63.9%	30.1%	42.7%	77.1%	48.9%	22%	7.9% (active)	13.4%	29.9%	48.6%
C/C=C1/CN(CCCCC)CC[C@H]1C(=O)c1cc2ccccc2[nH]1	98.4%	94.9%	91.7%	96.3%	86.6%	83.3%	98.5%	94%	97.3%	93.6%	82.6%	97.4%	97.8%	87%	89.3%	66.5%	101%	109%
O=C(NCCNC(c1ccccc1)C(NCCNC(=O)c1ccccc1)c1ccccc1)c1ccccc1 (centres undefined)	50.2%	90.1%	78.9%	83.8%	91.3%	99.9%	82.4%	116%	115%	76.6%	97.8%	96.4%	114%	57.8%	70.7%	53.8%	105%	100%
Oc1c(I)cc(I)cc1CN(Cc1ccccn1)Cc1ccccn1	9.92% (active)	16.1%	10.1%	55.1%	26.4%	25.8%	15.3%	30.8%	38.9%	0.252% (active)	22.4%	30.7%	35.6%	22.2%	13.4%	18.1%	35.1%	26.8%
C=CC(=O)Nc1cccc(Oc2nccc(Nc3nnc(-c4ccc(Br)cc4)s3)n2)c1	89.3%	87.4%	98.5%	95.4%	86.4%	91%	101%	102%	93.4%	99.8%	82.1%	109%	94.3%	96%	70.8%	98.9%	114%	100%
CC1(C)CC[C@]2(CO)CC[C@]3(C)[C@](O)([C@H](O)C[C@@H]4[C@@]5(C)CCCNC(C)(C)[C@@H]5CC[C@]43C)[C@@H]2C1	3.98% (active)	74.4%	101%	106%	96.2%	98.2%	102%	101%	98.9%	100%	84.3%	98.8%	93.2%	99.6%	91.7%	71.3%	58.4%	95%
